Bioassay records deposited in PubChem BioAssay by National Center for Advancing Translational Sciences (NCATS).
The entries come from a sample that favours hits as a whole.
TDP1 cell CPT – qHTS for Inhibitors of human tyrosyl-DNA phosphodiesterase 1 (TDP1): qHTS in cells in presence of CPT. chicken DT40 Tdp1-/-;hTDP1 cells + 20 nM CPT, ATP luminescence, 48 h. Potency, µM (top dose mostly 46.2 µM), for inactives: top-dose activity change, negative = growth inhibition, actives largely listed as inhibitors. 420,000 compounds, 12% hits; also: potency is read from the fitted curve at half-maximal effect; nearly all actives have a fitted effect of over 55% in size
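Chicken DT40 Tdp1-/- cells stably complemented with human TDP1 were seeded at 400 cells/well in medium containing 20 nM camptothecin, exposed to pin-transferred compounds, and grown at 37 °C for at least 48 hr. Viability was read as ATP luminescence.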
HT1080 IDH1KD tx – qHTS for induction of synthetic lethality in tumor cells producing 2HG: qHTS for the HT-1080-IDH1KD cell line | HT-1080 IDH1 knockdown viability, ATP luminescence, 48 h | Potency, µM (doses to about 46.1 µM), for inactives: top-dose activity, negative = toxicity, usual class: cytotoxic | 360,000 compounds, 2% hits;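 also: potency is read from the fitted curve at half-maximal effect; 0% = DMSO wells and -100% = cell-free medium wells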
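Luminescent ATP read-out (CellTiter-Glo, 10 min at room temperature) after 48 h compound exposure at 37 °C gave viability of IDH1-knockdown HT-1080 cells. Activity was normalised to DMSO and cell-free wells, then fitted as concentration-response curves.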
IL-1B inflam inh – qHTS for Inhibitors of Inflammasome Signaling: IL-1-beta AlphaLISA Primary Screen; THP-1 LPS/ATP IL-1B secretion, AlphaLISA, 16 h; hits give low values; activity change, % at 57.5 µM; 360,000 compounds, 4.7% hits; in the data active = activity change below about -50%; inconclusive = mostly about -30% to -49%
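THP-1 cells pretreated 1 hr with compounds (up to 57.5 uM final), then stimulated with LPS (250 ng/mL final) plus ATP (1.25 mM final); secreted IL-1B measured by AlphaLISA after 16 hr, decreased signal indicating inhibition.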
DT40 TDP1 no CPT – qHTS for Inhibitors of human tyrosyl-DNA phosphodiesterase 1 (TDP1): qHTS in cells in absence of CPT | 420,000 compounds, 15% hits | AID 686978, 2013 | DT40 Tdp1-/- hTDP1 cells, no CPT, ATP luminescence, 48 h | Potency, µM (series often up to 46.2 µM), for inactives: top-dose activity change, negative = growth inhibition, hits mostly inhibitors; also: potency is read from the fitted curve at half-maximal effect; nearly all actives have a fitted effect of over 55% in size
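Seeded 400 DT40-hTDP1 cells/well (vehicle DMSO, no 20 nM CPT); pinned compounds; ≥48 hr at 37 °C; CellTiter-Glo luminescence as viability measure.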
HT1080NT lethal – qHTS for induction of synthetic lethality in tumor cells producing 2HG: qHTS for the HT-1080-NT fibrosarcoma cell line; HT-1080-NT fibrosarcoma viability, CellTiter-Glo ATP luminescence, 48 h; Potency, µM (series often up to 46.1 µM), for inactives: at the top dose activity, negative = less viability, actives largely listed as cytotoxic; 360,000 compounds, 1.6% hits;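 also: NT is the 2HG producing partner of a matched IDH1 knockdown line; potency is read from the fitted curve at half-maximal effect; 0% = DMSO-treated cells and -100% = media-only wells without cells; nearly all actives have a fitted effect of over 55% in size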
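Viability of the 2HG-overproducing fibrosarcoma line after 48 hours of compound exposure at 37 degrees C was determined by luminescence with CellTiter-Glo, and concentration-effect curves were then fitted and categorized.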
ALOX12 inh – Primary qHTS assay for inhibitors of human arachidonate 12S-lipoxygenase (ALOX12): Round 2. 580,000 compounds, 1.1% hits. Potency, µM (titrated, usually from 108 µM), for the others: at the highest dose activity change, negative = inhibition, most hits filed as inhibitors. purified 12hLO, xylenol orange hydroperoxide absorbance. Polyunsaturated fatty acid lipoxygenase ALOX12 (Homo sapiens), P18054. AID 1671190, 2021; also: potency is read from the fitted curve at half-maximal effect
Target sequence (P18054 whole entry, looked up): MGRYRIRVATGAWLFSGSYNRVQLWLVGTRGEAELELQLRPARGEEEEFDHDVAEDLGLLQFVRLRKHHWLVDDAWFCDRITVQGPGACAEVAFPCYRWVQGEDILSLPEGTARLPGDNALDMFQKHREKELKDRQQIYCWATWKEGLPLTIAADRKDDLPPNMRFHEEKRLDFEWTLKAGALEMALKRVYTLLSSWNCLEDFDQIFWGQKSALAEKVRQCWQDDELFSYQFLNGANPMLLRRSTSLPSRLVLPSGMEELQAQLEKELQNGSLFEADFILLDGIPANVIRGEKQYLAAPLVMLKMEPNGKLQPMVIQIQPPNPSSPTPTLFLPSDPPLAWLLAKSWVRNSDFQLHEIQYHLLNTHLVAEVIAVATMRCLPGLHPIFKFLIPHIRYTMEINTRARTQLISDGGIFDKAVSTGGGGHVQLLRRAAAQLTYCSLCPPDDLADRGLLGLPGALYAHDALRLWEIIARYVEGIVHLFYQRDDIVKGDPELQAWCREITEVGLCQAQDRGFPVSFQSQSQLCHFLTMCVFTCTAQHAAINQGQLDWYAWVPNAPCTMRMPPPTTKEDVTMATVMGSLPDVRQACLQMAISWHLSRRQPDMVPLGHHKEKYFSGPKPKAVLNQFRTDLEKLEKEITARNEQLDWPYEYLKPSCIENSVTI
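Purified human 12hLO (150 nM final) in 25 mM Hepes, 0.01% Triton X-100, pH 7.0 was preincubated 15 min at room temperature with compound. Then 40 uM arachidonic acid was added, 30 min. Hydroperoxide was read by Fe-XO absorbance ratio 573/405 nm.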
* = called active by the depositor; u = inconclusive; x = not tested or not shown; [ ] = remark or other dose. Unless noted, calls follow the shape of the dose curve; as a rule, active = well fitted curve in the direction sought with a large enough effect; inconclusive = small, poorly fitted or top-dose-only effect, or another doubt; inactive = no such curve, though single readings can be large; an effect the other way counts as inactive or inconclusive. Unless noted, % is scaled to controls: 0 for no effect and ±100 for the full control effect.

SMILES	TDP1 cell CPT	HT1080 IDH1KD tx	IL-1B inflam inh	DT40 TDP1 no CPT	HT1080NT lethal	ALOX12 inh
Cc1ccc(NC(=O)Nc2ccc(C)n(CC(=O)NCCC(C)C)c2=O)cc1	x	x	x	x	x	-14%
COC(=O)c1ccc2nc(-c3cccc(Br)c3)c(Cc3ccccc3)n2c1	u	1%	30	23µM*	11%	38%
Cc1ccc(-c2nc(N3CCN(C)CC3)c3ccccc3n2)cc1	u	-5%	u	u	-29%	-34%
O=C(O)c1cccc(-n2cccc2/C=C2\NC(=O)N(Cc3ccc(F)cc3)C2=O)c1	u	-9%	0	u	-15%	40µM*
O=C(O)CC1CCN(Cc2ccccc2)CC1	x	x	x	x	x	-29%
C=CCC[C@H](Cc1ccc(F)cc1)C(=O)OC[C@H](Cc1c[nH]c2ccccc12)NC(=O)[C@@H](CC=C)CC(=O)NCCO	u	-7%	-12	u	-14%	-30%
Cc1cccc(-c2cc(C(=O)N/N=C/c3cccnc3)c3ccccc3n2)c1	u	-22%	-20	u	-11%	236%
CCN1C(=O)/C(=C/C=C2\C=CN(CC)c3ccccc32)SC1=S	16µM*	14%	-1	16µM*	13%	u
O=C(NCCCc1ccccc1)c1ccc2nccn2c1	x	x	x	x	x	32%[176 µM]
Cc1cc(NC(=O)c2ccc3c(c2)OCO3)ccc1NC(=O)c1ccco1	u	18µM*	x	u	u	-1%
COc1cc2c(NC3CCN(C)CC3)nc(N3CCCN(C)CC3)nc2cc1OCCCN(C)C	u	9%	x	u	3%	x
Cc1occc1-c1nnc(SCC(=O)Nc2ccc(F)cc2)n1Cc1ccccc1	u	u	-80*	u	21µM*	-21%
CCCCCCOc1ccc(C(=O)Oc2ccc(-c3ccc(CCC)cn3)cc2)cc1	x	x	x	x	x	-12%
N#C/C(=C/c1ccc(O)cc1)c1nc2ccccc2[nH]1	x	x	x	x	x	2%
Cc1noc(C)c1-c1cc(-c2cccc(O)c2)cn2cncc12	x	x	x	x	x	-7%[176 µM]
CCOC(=O)c1sc(Nc2nc(C)cc(C)n2)nc1C	7.3µM*	1%	31	6.5µM*	-5%	-54%
O=C(NCc1cccc(Cl)c1)C1CCN(c2nn3cc(-c4ccc(F)cc4)nc3s2)CC1	u	x	x	u	x	-16%
O=C(CSc1nnc(-c2ccccc2Cl)o1)N1CCCc2ccccc21	u	x	x	16µM*	x	-20%
CC1(C(=O)NCc2ccc(C(F)(F)F)cc2)CCN1Cc1c(F)cccc1F (configuration not stated)	16µM*	0%	4	u	-5%	1%
CCN(CC(=O)Nc1ccc2c(c1)OCCO2)c1nc(-c2cccnc2)nc2ccccc12	u	-14%	-30	23µM*	-1%	0%
COc1ccc(N2CCN(c3oc(COc4ccc(Cl)cc4Cl)nc3C#N)CC2)cc1	u	-10%	-8	9.2µM*	0%	395%
CC[C@H]1OC(=O)[C@H](C)[C@@H](O[C@H]2C[C@@](C)(OC)[C@@H](O)[C@H](C)O2)[C@H](C)[C@@H](O[C@@H]2O[C@H](C)C[C@H](N(C)C)[C@H]2O)[C@](C)(O)C[C@@H](C)C(=NOCOCCOC)[C@H](C)[C@@H](O)[C@]1(C)O	u	x	-14	7.3µM*	x	7%
